# Hits are enriched below; roughly 7.3% of the tested compounds scored in any of these assays.
# HCMV inh: qHTS Assay for inhibitors of the human cytomegalovirus (HCMV). HFF cells, HCMV-luciferase reporter, 72 h; active compounds read low. activity change, negative = inhibition, % at 57.5 µM. 4.5% of 410,000 active. AID 1259415, 2018; in the data active = activity change below about -60%; inconclusive = no clear call, values can overlap the other calls; inactive = above about -39%
#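 Inhibition of viral replication was scored as loss of reporter luminescence in HFFs infected with HCMV-luciferase (MOI 1 PFU/cell) for 72 h; compounds tested at 2 doses, normalized to buffer and Salinomycin controls.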
# AmpC no deterg: qHTS Inhibitors of AmpC Beta-Lactamase (assay without detergent); AmpC nitrocefin hydrolysis, absorbance 480 nm, 0.0001% Triton; AID 485341, 2010; P00811; 0.52% of 330,000 active; Potency, µM (series often up to 57.1 µM), inactives show at the top dose activity change, negative = inhibition, most hits filed as inhibitors;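 also: potency is read from the fitted curve at half-maximal effect; plate controls were no compound for no effect and no enzyme for full effect; nearly all actives have a fitted effect of over 20% in size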
# Target sequence (P00811 whole entry, looked up): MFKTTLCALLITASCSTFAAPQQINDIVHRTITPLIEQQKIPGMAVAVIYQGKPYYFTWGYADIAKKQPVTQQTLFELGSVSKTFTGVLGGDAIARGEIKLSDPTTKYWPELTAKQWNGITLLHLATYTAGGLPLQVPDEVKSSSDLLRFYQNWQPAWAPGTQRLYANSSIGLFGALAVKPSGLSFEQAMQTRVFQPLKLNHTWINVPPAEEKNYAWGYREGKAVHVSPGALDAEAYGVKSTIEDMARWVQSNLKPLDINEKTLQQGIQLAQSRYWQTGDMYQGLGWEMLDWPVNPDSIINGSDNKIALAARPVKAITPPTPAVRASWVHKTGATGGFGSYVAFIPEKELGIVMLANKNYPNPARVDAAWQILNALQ
#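 20 mM phosphate pH 7.0 + 0.01% (detergent screen) or 0.0001% Triton X-100; 5.3 nM AmpC reagent; cpd preinc 15 min RT; nitrocefin (800 uM stock) to start; A480 q20 s × 4 min; Activity was normalised to no-enzyme and no-compound control wells.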
# HCV inh: qHTS Assay for Inhibitors of Hepatitis C Virus (HCV); Huh7.5.1 HCVcc-Cre infection, luciferase reporter, 44 h; Potency, µM (top dose mostly 41.8 µM), inactives show at the top dose activity change, negative = inhibition, hits mostly inhibitors; 3.4% of 340,000 active; also: potency is read from the fitted curve at half-maximal effect
#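 Whole-lifecycle infectious HCVcc-Cre system; cells 1,000/well, compound then virus (~0.5 moi) added 4 h after plating, 44 h culture. Luciferase read 15 sec following 15 min substrate incubation, room temp.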
# FMDV antiviral: High Throughput Screening for Foot and Mouth Disease Virus Antivirals. FMDV antiviral cell-based qHTS. Potency, µM (titrated, usually from 57.9 µM), for inactives: top-dose activity change, negative = inhibition, most hits filed as inhibitors. 1.2% of 410,000 active; calls by dose curve; tested in HEK293T cells; also: read-out not given here; potency is read from the fitted curve at half-maximal effect; nearly all actives have a fitted effect of over 45% in size
# AmpC detergent: qHTS Inhibitors of AmpC Beta-Lactamase (assay with detergent) | P00811 | 0.041% of 370,000 active | Potency, µM (top dose mostly 114 µM), inactives show at the highest dose activity change, negative = inhibition, usual class: inhibitors | AmpC hydrolysis of nitrocefin, absorbance 480 nm, 0.01% Triton;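 also: potency is read from the fitted curve at half-maximal effect; 0% = no-compound wells and -100% = no-enzyme wells; nearly all actives have a fitted effect of over 25% in size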
#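 20 mM phosphate pH 7.0 + 0.01% (detergent screen) or 0.0001% Triton X-100; 5.3 nM AmpC reagent; cpd preinc 15 min RT; nitrocefin (800 uM stock) to start; A480 q20 s × 4 min; Activity was normalised to no-enzyme and no-compound control wells.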
# Numbers without * were called inactive; ? = inconclusive; / = not tested or not shown; [ ] = dose if it differs, or a comment. Unless noted, calls follow the shape of the dose curve; as a rule, active = well fitted curve in the direction sought with a large enough effect; inconclusive = small, poorly fitted or top-dose-only effect, or another doubt; inactive = no such curve, though single readings can be large; an effect the other way counts as inactive or inconclusive. Unless noted, % is scaled to controls: 0 for no effect and ±100 for the full control effect.
SMILES,HCMV inh,AmpC no deterg,HCV inh,FMDV antiviral,AmpC detergent
CC(=O)Nc1sc(-c2ccccc2)nc1-c1ccccc1,-37,-16%,11µM*,-4%,?
CN(C)S(=O)(=O)c1cccc(C(=O)Nc2cc(Cl)cc(Cl)c2)c1,-8,-16%,11µM*,-6%,6%
CCCCCCCCOc1ccc(C(=O)O)cc1,18,-12%,6.3µM*,6%,0%
CCCCCCCCNc1ncnc2[nH]ncc12,-76*,/,11µM*,-27%,/
CCOc1ccc2nc(N3CCCC(C(=O)NCc4ccccc4OC)C3)sc2c1 (stereo unspecified),24,/,/,5%,-11%
Cc1ccc2c(c1)C(=O)OC(C(=O)Nc1ncc(Cc3ccccc3Cl)s1)C2 (stereo unspecified),-23,/,/,2%,26%
COc1ccc(N2CCN(C(=O)c3oc4ccccc4c3NC(=O)CCc3cc(OC)no3)CC2)cc1,-9,75%,?,25µM*,?
COc1cnc(-c2ccccn2)nc1Oc1cccc(C(F)(F)F)c1,-99*,131%,/,/,-4%
COc1ccc(-n2c(=S)[nH]c3cc(C(=O)Nc4ccc(F)cc4)ccc3c2=O)c(OC)c1,-70*,-37%,?,?,0%
Cc1cc(C)c(S(=O)(=O)NCCc2ccncc2)c(C)c1,-29,-6%,-3%,81%,0%
O=C(NCCCn1ccnc1)c1ccc(NS(=O)(=O)c2cccc([N+](=O)[O-])c2)cc1,9,-17%,8%,-8%,?
O=C(c1ccco1)N1CCN(c2ncnc3c(-c4ccccc4)nsc23)CC1,119,-12%,22µM*,5%,-7%
CCCC(CCC)C(=O)Nc1cccc(-c2cn3cccnc3n2)c1,-5,/,/,-25%,8%
O=C(NCc1ccc(Cl)nc1)c1csc(COCCO)n1,2,/,/,-16%,/
C=C(C)C(O)CC/C(C)=C/Cc1c(O)ccc(C(=O)/C=C/c2ccc(O)cc2)c1O (stereo unspecified),-67*,10%,?,?,/
CCCNc1nc(N2CCCC2)nc(N2CCCC2)n1,81,0%,11µM*,?,-10%
COc1ccc2c(c1)CC/C=C(/C)CC(CO)O2 (stereo unspecified),0,/,/,/,/
CCn1nc(C)cc1C(=O)NC1CCCc2c1cnn2-c1ccc(C)c(C)c1 (stereo unspecified),-86*,218%,?,10µM*,7%
Cc1ccc(C)c(NC(=S)N/N=C2\CCc3ccccc32)c1,-25,-45%,10µM*,9%,-2%
CCOC(=O)CSC1=NC(=O)/C(=C\c2ccc(Cl)cc2)S1,-94*,-39%,?,18µM*,4%
CC(C)(C)N(Cc1ccccc1)C(=O)COC(=O)c1ccc(N2CCCC2=O)cc1,-20,0%,4%,-8%,/
COCC(=O)Nc1cc(C(=O)N2CC3(C)CC2CC(C)(C)C3)c2c(c1)nc(-c1ccncc1)n2C (stereo unspecified),/,/,/,0%,/
CC(C)NC(=O)/C(C#N)=C/c1cccc(NC(=O)c2ccccc2Cl)c1,41,-35%,-2%,14µM*,?
O=C1/C(=C/c2ccncc2)CCC/C1=C\c1ccncc1,-100*,-25%,6.3µM*,14µM*,?
C=C(C)CNC(=S)N/N=C1\CCCCc2ccccc21,-61*,-15%,-26%,-18%,-11%
SMILES,HCMV inh,AmpC no deterg,HCV inh,FMDV antiviral,AmpC detergent
Cc1cc(OCC(=O)N(Cc2ccco2)c2c(N)n(Cc3ccccc3)c(=O)[nH]c2=O)ccc1Cl,0,-48%,?,-27%,6%
O=c1c2cn[nH]c2nc(SCc2cccc(Br)c2)n1-c1ccc(Cl)cc1,8,/,/,0%,-6%
Cc1ccc(-n2c3nc(=O)[nH]c(=O)c-3cc3c(C)nn(-c4ccccc4)c32)cc1C,-6,/,/,-1%,3%
Cc1ccccc1OCC(=O)NCCCNC(=O)c1ccccn1,-7,-7%,22%,4%,-6%
Cc1nn(-c2ccccc2)c2c1N(CCCC(=O)NCc1ccccc1)C(=O)CS2,6,/,/,-16%,4%
CC(C)(C)c1ccc(OCC(=O)NCC2(N3CCOCC3)CCCCC2)cc1,-73*,/,/,?,7%
COC(=O)c1ccc(CNC(=O)c2ccc(OC)c(S(=O)(=O)NC3CC3)c2)cc1,-11,/,/,15%,/
Cc1cc(C)cc(N2C(=O)CSC23C(=O)N(Cc2c(F)cccc2Cl)c2ccccc23)c1 (stereo unspecified),-36,/,/,-27%,-7%
Cc1nccn1CC(=O)c1ccc(O)c(O)c1,12,-15%,17%,-9%,-1%
COc1cc(Nc2cc3c(cn2)cc(-c2cccnc2)n3C)cc(C(F)(F)F)c1,0,/,/,/,/
O=C(NCc1ccc(Cl)c(Cl)c1)O[C@H]1CC[C@@]23CCCN2C(=O)CCC[C@H]3[C@H]1Cc1ccccc1,-5,/,/,/,/
COc1ccc(-c2ccc3c(c2)COCC(=O)N3CCN2CCOCC2)cc1,-16,/,/,/,/
O=c1c2ccccc2[nH]c(=S)n1Cc1cccs1,-68*,-20%,10%,45%,-4%
Cc1cc(N2CCN(S(=O)(=O)c3ccc(Br)cc3)CC2)n2ncnc2n1,-6,83%,?,-29%,1%
CCOc1cc(/C=C/C(=O)c2ccc3c(c2)OCCO3)ccc1OCC(=O)N(C)C,-77*,128%,?,14µM*,-7%
CN(C)S(=O)(=O)c1ccc(NC(=O)C2CCCN(C(=O)c3ccc(Cl)cc3)C2)cc1 (stereo unspecified),?,9%,?,?,-12%
CCOc1ccc(Nc2cc(C)c3ccccc3n2)cc1,-20,?,-12%,33%,-7%
CC(C)(C)c1ccc(Cn2c(=N)n(CC(O)c3ccco3)c3ccccc32)cc1 (stereo unspecified),/,34%,10µM*,20µM*,5%
O=C1C(Cl)=C(NCCN2CCCCC2)C(=O)c2ccccc21,/,-37%,7.9µM*,40µM*,8%
CC1CCCN(S(=O)(=O)c2cnc[nH]2)C1 (stereo unspecified),21,-10%,14%,-9%,1%
Cc1cc(NC(=O)c2ccccc2Cl)no1,71,-8%,14%,50%,?
O=c1cc(N=Nc2ccc(Cl)cc2)[nH]c(=O)[nH]1,-100*,-18%,?,25µM*,?
